Screening data: PubChem, National Center for Advancing Translational Sciences (NCATS)
Sampled rows, rich in hits. Any-hit rate of the full collection: about 4.7%.
D1 potentiator – human D1 dopamine receptor positive modulation. HEK293 TREx D1 cells, calcium flux, dopamine EC20 potentiation. potentiation, % at 10 µM. 360,000 compounds, 0.036% hits. P21728; in the data active means potentiation above about 30%; further: 0% is about no effect
Target sequence (P21728 whole entry, looked up): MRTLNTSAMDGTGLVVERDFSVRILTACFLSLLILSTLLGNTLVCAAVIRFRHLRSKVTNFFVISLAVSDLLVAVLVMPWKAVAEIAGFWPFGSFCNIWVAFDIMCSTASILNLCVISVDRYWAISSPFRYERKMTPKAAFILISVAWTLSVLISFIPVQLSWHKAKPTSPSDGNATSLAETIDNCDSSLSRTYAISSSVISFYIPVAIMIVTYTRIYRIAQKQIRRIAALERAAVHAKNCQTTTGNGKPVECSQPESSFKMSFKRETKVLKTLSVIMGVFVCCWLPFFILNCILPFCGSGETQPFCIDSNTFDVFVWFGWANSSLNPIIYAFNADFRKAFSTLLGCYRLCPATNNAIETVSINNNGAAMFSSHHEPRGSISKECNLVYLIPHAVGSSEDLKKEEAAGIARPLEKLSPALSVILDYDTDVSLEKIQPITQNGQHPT
D1 agonist – activates the human D1 dopamine receptor; P21728; AID 504660; activation, % at 2 µM; 360,000 compounds, 1% hits; HEK293 T-REx D1 cells, calcium flux, agonist mode; further: 0% is about no effect
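Inducible HEK293 T-REx D1 cells, force-coupled to calcium signalling, were plated at 4000 cells/well with tetracycline and held overnight at 30 C. After no-wash calcium dye loading, compound-evoked calcium rise over 180 s flagged agonists.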
D1 antag – antagonists of human D1 dopamine receptor; 360,000 compounds, 3.2% hits; activity change, negative = inhibition, % at 10 µM; HEK293 TREx D1 cells, calcium flux, dopamine EC80; active compounds read low; in the data active means activity change below about -30%; further: on the % scale 0 is the no-effect control and ±100 the full control effect
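Calcium flux readout: force-coupled, inducible Hek293 Trex D1 line, cells induced overnight at 30 C with tetracycline, dye-loaded 30–90 min at RT. Antagonism scored against EC80 dopamine challenge given 180 s after compound.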
TRHR ag – TRH receptor (human) agonism | 360,000 compounds, 0.18% hits | P34981 | TRHR cells, calcium flux fluo-8, FDSS agonist mode | activation, % at 2 µM; further: 0% is about no effect
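Steps: seed TRHR cells overnight; add fluo-8 no-wash Ca dye, RT 30 min–1.5 h; record 10 s baseline; pin-transfer compounds; monitor fluorescence 1 cycle/s for the agonist window. Calcium increases flag candidate agonists.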
TRHR PAM – TRH receptor (human) allosteric enhancement | P34981 | TRHR cells, fluo-8 calcium fluorescence, EC20 TRH enhancement | enhancement, % at 2 µM | 360,000 compounds, 0.66% hits | AID 493056; in the data active means enhancement above about 30%; further: 0% is about no effect
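TRHR-expressing cells loaded with fluo-8 calcium dye were read kinetically (ex 480/em 530) during compound addition, then stimulated with an EC20 of TRH (10 nM final). Enhancement of the Gq-mediated intracellular calcium response was scored.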
Active calls of the source: *; nt = not tested or not shown. Unless noted, no stated cut-off is given here; in the data, active means activation above about 30%; inactive means the rest.

SMILES	D1 potentiator	D1 agonist	D1 antag	TRHR ag	TRHR PAM
Cc1ccc(NC(=O)CN(C)CC(=O)Nc2ccc(F)c(Cl)c2)cc1	3.1	1.7	-54.6*	0.2	2.3
Cc1ccc2nc3sc(C(=O)N4CCCc5ccccc54)c(N)c3cc2c1	-1.1	36.4*	9.4	9.0	-4.6
Cc1cc(OCC(=O)N2CCN(c3ccc(F)cc3)CC2)c2c(C)cc(=O)oc2c1	-3.1	-0.2	-32.7*	0.0	2.7
CCOc1ccc(N(C)S(=O)(=O)c2ccc3c(c2)C(C)(C)C(=O)N3C)cc1	-2.8	1.9	-35.5*	-0.6	5.9
O=[N+]([O-])c1ccc(N/N=C/c2sc(N3CCOCC3)nc2-c2ccccc2)c(S(=O)(=O)Nc2ccccc2Cl)c1	-5.2	79.3*	-34.4*	18.8	-9.2
COc1ccc(CCNC(=O)c2cc(=O)c3cc(C)c(C)cc3o2)cc1OC	-2.9	8.4	-1.0	-0.8	-3.5
CCCn1c(SCC(=O)NC2CCCCC2)nnc1C1CC1	-5.3	2.1	15.9	0.3	33.0*
COc1ccc(C(=O)C2CCCN(Cc3c(F)ccc(F)c3F)C2)c(OC)c1 (configuration not stated)	-8.1	0.8	14.3	0.1	-1.9
CN(Cc1ccccc1)c1ccc2cc(S(=O)(=O)N3CCCCC3)ccc2n1	-5.0	1.9	4.4	0.3	-1.5
Cc1ccc(-c2nnc(NC(=O)c3ccco3)s2)cc1	-4.2	7.3	19.9	2.8	1.2
CCOC(=O)C1CCCN(CCC(=O)Nc2cccc(F)c2)C1 (configuration not stated)	-5.8	2.3	4.1	-0.1	8.4
COc1cc(OC)cc(C(=O)Nc2ccc(CN3CCCCC3)cc2)c1	-3.6	0.6	-6.6	0.1	15.5
Nc1c(S(=O)(=O)c2cccc(Cl)c2)c2nc3ccccc3nc2n1/N=C/c1ccc(O)c(O)c1	-4.9	0.6	-33.9*	0.8	1.0
COc1ccc(CNC2CCN(Cc3ccccc3)CC2)cc1	-8.4	32.2*	19.1	2.3	-3.2
C/C(=N\OC(=O)c1ccc(Cl)cc1)c1nccs1	-12.7	0.8	-31.9*	-0.1	3.9
C/C(=N\NC(=O)C1CC1(c1ccccc1)c1ccccc1)c1cccc([N+](=O)[O-])c1 (configuration not stated)	-4.6	0.9	-76.8*	0.6	-1.1
O=C(Cn1c(=O)c2ccccc2n(CC(=O)Nc2ccc(F)cc2F)c1=O)NCCc1ccccc1	3.4	8.9	-3.1	2.7	0.5
CCOC(=O)/C(C(=Nc1ccccc1)Nc1ccccc1)=C(\C)O	-4.8	2.8	-6.1	-0.5	-3.5
Oc1cccc(/C=N\Nc2nncc(-c3ccccc3)n2)c1	2.3	2.0	-37.0*	-0.6	3.3
OCCN(CCO)c1nc(N2CCCCC2)c2nc(N(CCO)CCO)nc(N3CCCCC3)c2n1	7.7	318.5*	-39.0*	106.3*	13.0
CN(C)C(=O)c1ccc(NC(=O)c2cc(-c3ccco3)nc3ccccc23)cc1	2.9	4.4	11.7	0.2	1.4
COC(=O)C1(C(=O)OC)NOC2C(=O)N(N(C)c3ncc(C(F)(F)F)cc3Cl)C(=O)C21 (configuration not stated)	-2.0	1.4	3.6	0.5	-1.1
O=C(CCCCn1c(=O)c2ccccc2n(CC(=O)Nc2cccc(F)c2)c1=O)NCc1ccccc1Cl	0.0	33.5*	-18.9	-0.2	-7.7
CNC(=O)Cn1c(=O)c2cccn2c2ccc(F)cc21	-2.1	2.8	0.7	0.6	7.7
COc1ccc(C(=O)C2CCCN(Cc3cccn3-c3ccc(Cl)cn3)C2)c(OC)c1 (configuration not stated)	-3.0	33.3*	-6.7	1.1	0.7
SMILES	D1 potentiator	D1 agonist	D1 antag	TRHR ag	TRHR PAM
Cc1nc2c(C(=O)NCCC(C)C)cnn2c(C)c1Cc1c(F)cccc1Cl	-1.9	-0.2	-2.8	1.1	9.4
CCCCc1nn2c(=O)cc(COC(=O)c3ccc(NC(=O)CCc4ccccc4)cc3)nc2s1	-0.8	-1.0	3.9	1.8	2.2
O=C(N/N=C/c1ccc(O)cc1)c1cc(-c2ccccc2)nc2ccccc12	-3.4	1.4	4.9	-0.2	12.8
CCOc1ccc(C(=O)/C=C/c2cn(CC(O)CN3CCc4ccccc43)c3ccccc23)cc1 (configuration not stated)	-4.7	11.6	-20.3	2.6	0.5
Cc1ccc(-n2c(C)nc3c(cnn3-c3ccccc3C)c2=O)cc1F	5.3	-0.2	-2.0	-0.8	0.3
Cc1ccc(C(C)NC(=S)NCc2ccc(F)cc2)cc1C (configuration not stated)	-6.5	8.1	-30.5*	0.5	-5.2
Cc1ccc(Cl)cc1NC(=O)Cn1c(=O)oc2cc(S(=O)(=O)N3CCCCCC3)ccc21	-1.9	2.8	-5.4	-0.5	4.4
COc1ccc(CCNC(=O)CSc2nnnn2-c2ccccc2OC)cc1OC	-7.3	14.0	-52.1*	0.0	0.1
CCc1nc(C)c(C#N)c2cc(OC)c(OC)cc12	-6.2	-0.2	-33.6*	-0.6	5.6
Cc1c([C@H]2[C@@H](CC#N)C2(C)C)c2ccccc2n1C	-6.7	0.6	-12.4	-1.3	-0.8
COc1ccc(CN(C(=O)c2snc(C(N)=O)c2N)C(C(=O)NC2CCCC2)c2cc(OC)ccc2OC)cc1 (configuration not stated)	3.5	8.6	2.2	-0.7	34.4*
CN=c1scc(-c2ccc(OC)cc2)n1/N=C(\C)c1cccnc1	-7.6	11.8	-54.7*	-0.5	-6.2
O=C(COC(=O)c1ccccc1SCC(=O)N1CCCC1)Nc1ccccc1	-2.1	9.2	-24.8	-0.9	2.0
Cc1cccc(CSc2cn(CC(=O)N3CCCCC3)c3ccccc23)c1	-6.5	3.9	-23.6	1.0	-7.1
CCOC(=O)C1=C(C)NC(=O)CC1c1ccccc1OC (configuration not stated)	-6.6	2.0	3.6	-0.7	6.6
O=C(NNc1c(Cl)cccc1Cl)c1c(F)cccc1Cl	-7.3	1.9	-34.6*	-0.6	-7.6
CC(C)N1CCc2c(sc(NC(=O)c3ccco3)c2C(N)=O)C1	-0.7	10.6	-3.1	3.8	2.2
CC(C)(C)C(=O)Nc1sc2c(c1C#N)CCN(Cc1ccccc1)C2	5.8	33.4*	3.0	11.3	0.1
CCc1cccc(NC(=O)Cn2nc(-c3ccc(OC)cc3)ccc2=O)c1	-0.5	2.7	-2.4	-0.1	-4.0
COc1cc(Cl)c(C)cc1NC(=O)C1CCCN(c2ncnc3onc(-c4ccc(F)cc4)c23)C1 (configuration not stated)	0.8	2.3	-8.4	-0.9	7.8
CCOc1ccc(N(CC(=O)Nc2ccc3c(c2)OCO3)S(=O)(=O)c2ccccc2)cc1	-2.3	1.6	-46.0*	-0.3	13.5
CCOC(=O)N1CCC(NC(=O)c2cnn(-c3ccc(OC)cc3)c2C2CCN(C(=O)OC(C)(C)C)CC2)CC1	-4.2	1.6	-6.7	-0.8	4.4
COC(=O)c1ccc(NC(=O)Cn2nc(C(=O)Nc3ccc(C)cc3)ccc2=O)cc1	-1.4	3.2	5.7	0.3	-0.5
O=C1c2ccccc2C(Nc2cccnc2)N1Cc1ccccc1 (configuration not stated)	-1.8	0.9	-8.1	0.2	2.5
CC(=O)c1cc(-c2ccccc2)n(CC(=O)Nc2cccc(C)c2)c1C	-4.1	0.4	-17.2	-0.4	-3.7
COc1cc(/C=C2\NC(=S)N(C)C2=O)ccc1O	-1.9	16.2	-4.7	10.2	-1.1
